Bioassay records as filed in PubChem BioAssay.
aSyn 5UTR act: Activators via SNCA 5'UTR binding, MLPCN. alpha-synuclein 5'UTR reporter, activators screen. activity score, % (tested at 7.5 µM), hits read low. 300,000 compounds, 7.1% hits; in the data active = activity score below about -60%
An asterisk follows results filed as active. Not all results are given here.

SMILES	aSyn 5UTR act
Cc1ccsc1/C=N/NC(=O)c1cccs1	-109*
N#CCc1ccc(NC(=O)Nc2cccc(Cl)c2)cc1	-143*
Cc1ccc(/C(N)=N/OC(=O)C23CC4CC(CC(C4)C2)C3)cc1	-185*
CCOCC(=O)Nc1cc(C(=O)Nc2cc(C)cc(C)c2)ccc1Cl	-66*
CCOc1ccc2nc(N3CCCC(C(=O)NCC4CCCO4)C3)sc2c1 (stereo not given)	-145*
CCN(CC)c1ccc(/C=C/c2cccc[n+]2C)c(OC)c1	59
CCN(C(=O)COC(=O)/C=C/c1cnc2ccccc2n1)c1ccccc1	-65*
CCCCN(CCCC)S(=O)(=O)c1ccc(C(=O)Nc2nnc(COC)o2)cc1	62
CN1c2ccsc2/C(=N/Nc2ccccc2)CS1(=O)=O	-123*
Cc1ccc(OCc2ccc([N+](=O)[O-])cc2)c([N+](=O)[O-])n1	-115*
COc1ccc(NC(=O)Nc2cnccn2)cc1	-80*
O=C(Nc1cccnc1Cl)c1noc2c1CCc1ccccc1-2	-124*
COc1ccc(OC)c(Nc2cc(C)nc3ccc(C)cc23)c1	63
COCCNC(=O)c1cc2sc3ccccc3c2s1	-175*
c1ccc(COc2ccc(OCCCCN3CCCCC3)cc2)cc1	-82*
CC1CCN(c2ccc(NC(=O)c3ccccc3[N+](=O)[O-])cc2)CC1	-70*
Cc1ccc(C(=O)O/N=C(\N)c2ccccn2)cc1	65
COC(=O)c1cc(NC(=O)c2c(Cl)nc3sccn23)cc(C(=O)OC)c1	80
Oc1ccccc1-c1nnc(SCCN2CCOCC2)n1Cc1ccccc1	81
COc1cc(/C=N/NC(=O)c2cc(-c3cccn3C)n[nH]2)cc(OC)c1OC	-71*
O=C(c1cc(-c2ccc(F)cc2)on1)N1CCCc2ccccc21	-62*
FC(F)(F)c1cc(Cl)c2nc(-c3ccccc3)cn2c1	-80*
CC(C)Sc1nnc(Nc2ccccc2)s1	-178*
COc1ccc(NC(=O)c2coc(C)c2)cc1	-115*
COc1ccc(NC(=O)c2ccccc2F)cc1Cl	-156*
SMILES	aSyn 5UTR act
CCOC(=O)N1CCN(S(=O)(=O)c2ccc(C(=O)NNc3nc4ccc(Cl)cc4s3)cc2)CC1	67
COc1cc(/C=N/Nc2nc3ccccc3s2)ccc1OC(=O)c1ccccc1F	-387*
Cc1nn(-c2ccc(Cl)cc2)c(=O)c2ccccc12	-85*
Cc1cc(C(=O)CSc2ccccc2)cc(C)c1O	-160*
Nc1ccc2nc(SCc3cccc(F)c3)sc2c1	-139*
COc1ccc(-c2nnc(SCc3nc4ccccc4s3)n2C(C)C)cc1	-107*
Cc1ccc2nc(C)/c(=N\O)c(C)nc2c1	-239*
Nc1c(C(=O)Nc2ccccc2)sc2nc(-c3ccco3)ccc12	-176*
Cc1ccc(OCC(=O)c2c[nH]c3ccccc23)c([N+](=O)[O-])n1	-67*
N#C/C(=C(/O)c1cc2ccccc2o1)c1nc2ccccc2s1	-120*
COCCNC(=O)/C(C#N)=C/c1cc(C)n(C2CCCCC2)c1C	-101*
CC(C)OCCCNc1ncnc2c1[nH]c1ccccc12	-178*
CCOCCCNC(=O)c1cc2c(-c3ccc(Cl)cc3)nn(C)c2s1	-62*
Cc1ccc(C2=NN(S(C)(=O)=O)C(c3ccc4c(c3)OCO4)C2)cc1 (stereo not given)	-265*
Cc1ccc(C(=O)/C=C/c2ccccc2[N+](=O)[O-])cc1	-173*
CCn1cc(/C=C/C(=O)c2ccc(O)cc2)c(C)n1	-105*
Cc1ccccc1OCC(O)Cn1c(=N)n(Cc2ccccc2)c2ccccc21 (stereo not given)	113
Nc1cccc(-c2nc3ccccc3s2)c1	-67*
Cn1ccnc1SCC(=O)Nc1ccc2nc(SCC(=O)NC3CC3)sc2c1	-152*
N/C(Cc1nc(-c2ccc(Br)cc2)cs1)=N\O	-96*
O=C(NCCc1ccccc1)c1coc(=O)c(Br)c1	-77*
COc1cccc(NC(=O)CCC(=O)Nc2ccc3nc(N4CCOCC4)cc(C)c3c2)c1	-149*
CCC(C)NC(=O)c1cc(CC(C)C)on1 (stereo not given)	-68*
O=c1c2ccccc2nc(/C=C/c2c[nH]c3ccccc23)n1CCO	-160*
Cc1cc(C(=O)CS(=O)(=O)c2ccc(F)cc2)cc(C)c1O	-80*
SMILES	aSyn 5UTR act
C=CCc1ccc(OCCn2nnc3ccccc32)c(OC)c1	-248*
Cc1cccc(C(=O)O/N=C(\N)c2ccc(Cl)cc2)c1	-108*
COc1ccc(CNC(=O)Cn2ncn3cccc3c2=O)cc1	-78*
Cc1ccc2c(c1)C(=O)C(=O)N2CCCOc1ccccc1	-68*
CCCCOc1ccc(C(=S)N2CCC(C(N)=O)CC2)cc1	-86*
Cc1cc(N)c(NC2=CC(=O)CC(C)(C)C2)cc1C	-108*
Cc1ccc2nc(NC(=O)C3CCCN(S(=O)(=O)c4cnc[nH]4)C3)sc2c1 (stereo not given)	-128*
COc1cccc(NC(=O)COC(=O)c2c(F)cccc2Cl)c1	-148*
Clc1ccccc1OCc1nc(-c2ccc(Br)o2)no1	-83*
CCN(CC)c1ccc2cc(C(N)=O)c(=N)oc2c1	-67*
Cc1ccc(C2=NNC(C(O)C(O)C(O)CO)S2)cc1 (stereo not given)	-66*
O=[N+]([O-])c1ccc(Cl)cc1Sc1nc2ccccc2o1	69
N#C/C(=C/c1ccc([N+](=O)[O-])cc1)C(=O)Nc1ccccc1O	-134*
Cc1nn(-c2ccc(N3CCCCC3)nn2)c(C)c1CCC(=O)Nc1cc(F)ccc1F	-65*
Cc1ccc(C(=O)NCCn2cc(SCC(=O)Nc3nnc(C)s3)c3ccccc32)cc1	-109*
O=C(CSc1ncc(-c2ccc(F)cc2)n1Cc1ccco1)Nc1ccc2c(c1)OCO2	-150*
CC1CCc2c(sc(NC(=O)COC(=O)C3CCCO3)c2C#N)C1 (stereo not given)	-68*
Cn1nccc1C(=O)Nc1sc2c(c1C(N)=O)CCCC2	-126*
COC(=O)Nc1nnc(/C=C/c2ccc(OC)cc2)s1	-109*
COc1ccc(-c2cc3nc4c(c(=O)n3[nH]2)CCC4)cc1	-158*
Cc1nc(-c2ccc3c(c2)OCCO3)cs1	-122*
COc1ccccc1C(=O)Nc1ccc(N2CCCCC2)cc1	-66*
CSc1nnc(NC(=O)c2ccco2)s1	-77*
Cc1ccccc1Nc1nnc(SCC(=O)Nc2ccccc2[N+](=O)[O-])s1	-81*
CCOc1ccc2nc(S(N)(=O)=O)sc2c1	-176*
SMILES	aSyn 5UTR act
Cc1cc(C(=O)COc2ccccc2[N+](=O)[O-])c(C)n1C1CC1	-131*
NC(=NCCCCCCN=C(N)/N=C(\N)Nc1ccc(Cl)cc1)/N=C(\N)Nc1ccc(Cl)cc1	96
COc1cccc(/C=N/NC(=O)c2cc3c(OC)cccc3[nH]2)c1O	86
Cc1ccc(C2=NNC3(CCOC(C)(C)C3)S2)cc1 (stereo not given)	-164*
O=C(O)CCC(=O)Nc1sc2c(c1C(=O)Nc1ccccc1)CCCCC2	-78*
COc1ccc(/C=N/Nc2ccccn2)c(OC)c1OC	-92*
CCCNC(=O)CCn1nc(-c2ccc(Cl)cc2)c2ccccc2c1=O	82
CCC(=O)NC(c1ccc(C)cc1)c1cc([N+](=O)[O-])c2cccnc2c1O (stereo not given)	64
COC(=O)c1ccc(NC(=O)CNc2ccccc2)cc1	-99*
COc1cccc(-c2nnc(NC(=O)c3cccs3)s2)c1	-119*
Cc1nc(-c2ccc(NC(=O)C3CC3)cc2)cs1	-160*
O=C1NC(c2cccc(Br)c2)=N/C1=C\c1ccco1	-106*
